Source: PubChem BioAssay (Tox21)
Records with an inconclusive call do not appear. A call without a number means that no potency is given here. The source made the active and inactive calls. Unless noted, calls come from the whole dose curve.

Legend:
[1] = Nuclear factor erythroid 2-related factor 2/antioxidant responsive element (Nrf2/ARE) small molecule agonists: qHTS cell viability counter screen in human keratinocytes (AID 1919968; active = well fitted cell-killing curve with a large enough effect in the repeat runs; note: nearly all actives have a fitted effect of over 55% in size; note: potency is the fitted concentration of half-maximal effect)
Procedure, shortened: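 Stably transfected HaCaT (KeratinoSens), 1,500/well. Test agents in DMSO were applied for 23 h, 37 C/5% CO2. CellTiter-Fluor was incubated 1 h before the fluorescence read.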

[2] = Nuclear factor erythroid 2-related factor 2/antioxidant responsive element (Nrf2/ARE) small molecule agonists: luciferase reporter gene qHTS assay in human keratinocytes (AID 1919969); note: nearly all actives have a fitted effect of over 35% in size; note: potency is the fitted concentration of half-maximal effect
[3] = target: Gonadotropin-releasing hormone receptor (Homo sapiens) (UniProt P30968); experiment: Human gonadotropin-releasing hormone receptor (GnRHR) small molecule agonists, calcium flux assay in GnRHR-HEK293 cells (AID 1920063); note: nearly all actives have a fitted effect of over 35% in size
Chain of Gonadotropin-releasing hormone receptor (Homo sapiens) (P30968 whole entry, looked up): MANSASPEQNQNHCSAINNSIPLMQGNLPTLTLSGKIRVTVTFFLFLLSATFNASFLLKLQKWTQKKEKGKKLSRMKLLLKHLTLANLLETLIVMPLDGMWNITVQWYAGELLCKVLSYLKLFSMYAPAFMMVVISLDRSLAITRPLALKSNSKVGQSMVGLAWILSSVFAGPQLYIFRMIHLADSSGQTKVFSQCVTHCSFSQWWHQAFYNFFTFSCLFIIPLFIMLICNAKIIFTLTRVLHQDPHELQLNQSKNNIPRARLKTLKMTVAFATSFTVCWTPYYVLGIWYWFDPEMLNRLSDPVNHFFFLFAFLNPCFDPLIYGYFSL
Procedure, shortened: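 Stable human GnRHR HEK293 line. 18 h plating, then calcium dye for 1 h at 37 C. Agonist-mode compound addition from DMSO stocks; fluorescence monitored 3 min.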

[4] = G protein-coupled receptor (GPCR) small molecule agonists, calcium flux assay: HEK293 wild type cell line counter screen (AID 1920065)
Procedure, shortened: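 Following 18 h incubation at 37 C/5% CO2, plates got calcium dye for 1 h; compounds, ATP or DMSO were then pinned in and fluorescence followed kinetically (480/540 nm).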

[5] = p53 small molecule agonists, cell-based qHTS assay with human liver microsomes (AID 1963577);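 note: p53 response element beta-lactamase reporter cells with liver microsomes plus NADPH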
Procedure, shortened: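 In this qHTS, p53 response-element beta-lactamase cells receive test compound together with a microsome/NADPH activating system (0.5 mg/mL final each) and are incubated 16 h at 37 C before LiveBLAzer fluorescence detection.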

[6] = p53 small molecule agonists, cell-based qHTS assay with rat liver microsomes (AID 1963578)
Procedure, shortened: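 Agonist mode in p53RE-bla reporter cells, with compounds co-incubated 16 h at 37 C alongside 0.5 mg/mL rat liver microsomes and 0.5 mg/mL NADPH (final), followed by a 2 h LiveBLAzer detection step.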

[7] = p53 small molecule agonists, cell-based qHTS assay with human liver microsomes: qHTS cell viability counter screen (AID 1963579); note: nearly all actives have a fitted effect of over 45% in size
Procedure, shortened: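 Metabolically activated exposure: compounds, human liver microsomes and NADPH (0.5 mg/mL final apiece) were added to p53RE-bla cells seeded 5 h earlier, left 16 h at 37 C, and then assessed for viability by CellTiter-Glo luminescence.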

[8] = p53 small molecule agonists, cell-based qHTS assay with rat liver microsomes: qHTS cell viability counter screen (AID 1963580); note: nearly all actives have a fitted effect of over 45% in size
Procedure, shortened: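 Cytotoxicity counter screen: intracellular ATP read by CellTiter-Glo luminescence in the p53 reporter wells. HCT-116 p53RE-bla cells were treated for 16 h at 37 C alongside rat liver microsomes and NADPH, each 0.5 mg/mL final.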

[9] = p53 small molecule agonists, cell-based qHTS assay (AID 1963582; active = well fitted activation curve with a large enough effect in the signal ratio in the repeat runs, not every such curve was filed as active; the % refers to the signal ratio)
Procedure, shortened: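 Measured: fluorescence from cleaved LiveBLAzer substrate. System: p53RE-bla cells, 16 h compound treatment at 37 C, 2 h substrate step at room temperature.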

[10] = target: 5-hydroxytryptamine receptor 2A (Homo sapiens) (UniProt P28223); experiment: 5-hydroxytryptamine receptor 2A (HTR2A) small molecule antagonists, cell-based qHTS assay (AID 1963586); note: nearly all actives have a fitted effect of over 45% in size; note: potency is the fitted concentration of half-maximal effect
Chain of 5-hydroxytryptamine receptor 2A (Homo sapiens) (P28223 whole entry, looked up): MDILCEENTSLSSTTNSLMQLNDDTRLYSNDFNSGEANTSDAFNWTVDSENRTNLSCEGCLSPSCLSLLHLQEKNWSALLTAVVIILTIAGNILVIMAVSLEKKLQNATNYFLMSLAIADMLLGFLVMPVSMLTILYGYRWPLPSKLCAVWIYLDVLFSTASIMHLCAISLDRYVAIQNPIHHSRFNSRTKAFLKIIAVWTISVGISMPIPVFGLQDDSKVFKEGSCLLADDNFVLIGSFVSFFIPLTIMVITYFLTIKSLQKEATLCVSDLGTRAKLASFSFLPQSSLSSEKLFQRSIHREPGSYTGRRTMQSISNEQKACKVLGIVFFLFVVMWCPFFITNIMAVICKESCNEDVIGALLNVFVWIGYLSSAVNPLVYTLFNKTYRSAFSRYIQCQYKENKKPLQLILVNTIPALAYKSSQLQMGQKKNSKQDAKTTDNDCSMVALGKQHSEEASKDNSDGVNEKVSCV
Procedure, shortened: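 CHO cells stably expressing human HTR2A were plated for 18 h at 37 C, then loaded with calcium dye for 1 h. Compounds were preincubated 5 min at room temperature before DOI (4 nM solution) was added. Kinetic fluorescence was read for 3 min.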

[11] = target: 5-hydroxytryptamine receptor 2A (Homo sapiens) (UniProt P28223); experiment: 5-hydroxytryptamine receptor 2A (HTR2A) small molecule agonists, cell-based qHTS assay (AID 1963587); note: nearly all actives have a fitted effect of over 30% in size
Procedure, shortened: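 Kinetic calcium-flux fluorescence (2 min, 1 sec intervals) after compound addition in agonist mode. HTR2A-CHO cells were cultured 18 h, then dye-loaded 1 h at 37 C.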

[12] = target: Muscarinic acetylcholine receptor M1 (Homo sapiens) (UniProt P11229); experiment: Cholinergic receptor muscarinic 1 (CHRM1) small molecule antagonists, cell-based qHTS assay (AID 1963588); note: nearly all actives have a fitted effect of over 40% in size
Chain of Muscarinic acetylcholine receptor M1 (Homo sapiens) (P11229 whole entry, looked up): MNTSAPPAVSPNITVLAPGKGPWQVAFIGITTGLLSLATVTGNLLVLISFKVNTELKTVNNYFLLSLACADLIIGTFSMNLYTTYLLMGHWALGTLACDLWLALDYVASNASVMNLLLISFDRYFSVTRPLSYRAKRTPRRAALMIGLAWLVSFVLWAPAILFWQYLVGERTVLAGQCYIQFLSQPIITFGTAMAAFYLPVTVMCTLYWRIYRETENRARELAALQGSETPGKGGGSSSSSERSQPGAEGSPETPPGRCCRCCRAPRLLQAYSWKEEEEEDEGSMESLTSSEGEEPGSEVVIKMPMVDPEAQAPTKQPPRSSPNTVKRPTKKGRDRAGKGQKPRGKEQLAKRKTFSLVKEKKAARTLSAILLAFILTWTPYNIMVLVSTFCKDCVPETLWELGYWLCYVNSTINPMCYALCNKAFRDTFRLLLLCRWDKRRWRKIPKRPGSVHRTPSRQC
Procedure, shortened: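 Compounds were tested at 15 concentrations in three independent runs. Dye-loaded CHRM1-CHO cells were exposed 5 min at room temperature before stimulation by acetylcholine added at 50nM. Intracellular calcium was read kinetically on FDSS for 3 min.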

[13] = target: Muscarinic acetylcholine receptor M1 (Homo sapiens) (UniProt P11229); experiment: Cholinergic receptor muscarinic 1 (CHRM1) small molecule agonists, cell-based qHTS assay (AID 1963589); note: nearly all actives have a fitted effect of over 35% in size
Procedure, shortened: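 Kinetic fluorescence (1 s intervals) of calcium-sensitive dye in human M1 CHO cells after compound addition; cells pre-incubated 18 h at 37 C/5% CO2 and dye-loaded 1 h.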

[14] = cAMP Responsive Elements (CRE) small molecule antagonists, cell-based qHTS assay (AID 1963591; active = well fitted inhibition curve with a large enough effect in the signal ratio in the repeat runs, not every such curve was filed as active; the % refers to the signal ratio)
Procedure, shortened: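 Reporter line CRE-bla HEK 293T in dialyzed-FBS DMEM; cells preincubated 18 h, treated 3 h with compound plus NKH477 (0.25 uM final); LiveBLAzer FRET, 2 h RT.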

[15] = target: Beta-2 adrenergic receptor (Homo sapiens) (UniProt P07550); experiment: Adrenergic beta2 receptor (ADRB2) small molecule antagonists, cell-based qHTS assay (AID 1963592); note: series mostly up to about 92 µM; nearly all actives have a fitted effect of over 50% in size
Chain of Beta-2 adrenergic receptor (Homo sapiens) (P07550 whole entry, looked up): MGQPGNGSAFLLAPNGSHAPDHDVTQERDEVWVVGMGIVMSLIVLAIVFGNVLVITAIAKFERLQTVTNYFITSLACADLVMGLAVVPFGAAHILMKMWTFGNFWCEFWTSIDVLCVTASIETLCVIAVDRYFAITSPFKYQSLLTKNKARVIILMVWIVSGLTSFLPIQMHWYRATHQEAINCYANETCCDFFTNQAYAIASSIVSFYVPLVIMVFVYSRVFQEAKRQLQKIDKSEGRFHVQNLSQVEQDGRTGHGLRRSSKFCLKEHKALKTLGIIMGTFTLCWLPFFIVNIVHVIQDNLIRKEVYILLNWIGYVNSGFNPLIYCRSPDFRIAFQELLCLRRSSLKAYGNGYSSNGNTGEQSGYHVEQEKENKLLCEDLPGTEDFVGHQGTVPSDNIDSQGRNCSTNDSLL
Procedure, shortened: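 Assay format: CHO-ADRB2 cells, 18-20hr seeding at 37C/5% CO2, then compound plus 1nM isoproterenol agonist mix for 0.5hr RT. Homogeneous time-resolved fluorescence cAMP detection after 1hr, expressed as 665/615 nm ratio.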

[16] = target: D(2) dopamine receptor (Homo sapiens) (UniProt P14416); experiment: Dopamine D2 receptor (DRD2) small molecule agonists, cell-based qHTS assay (AID 1963594); note: nearly all actives have a fitted effect of over 35% in size
Chain of D(2) dopamine receptor (Homo sapiens) (P14416 whole entry, looked up): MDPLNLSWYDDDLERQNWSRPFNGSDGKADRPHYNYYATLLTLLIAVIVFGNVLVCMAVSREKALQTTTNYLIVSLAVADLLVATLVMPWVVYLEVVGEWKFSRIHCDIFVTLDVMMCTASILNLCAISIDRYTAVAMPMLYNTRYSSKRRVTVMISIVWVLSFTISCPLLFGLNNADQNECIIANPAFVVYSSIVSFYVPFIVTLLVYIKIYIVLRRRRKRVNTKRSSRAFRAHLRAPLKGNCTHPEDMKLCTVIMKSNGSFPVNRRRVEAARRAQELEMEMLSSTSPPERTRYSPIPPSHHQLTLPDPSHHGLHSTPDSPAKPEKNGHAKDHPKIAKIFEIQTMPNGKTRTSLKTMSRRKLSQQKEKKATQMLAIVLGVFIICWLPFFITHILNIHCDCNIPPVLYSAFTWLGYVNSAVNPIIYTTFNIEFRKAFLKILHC
Procedure, shortened: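 cAMP accumulation in DRD2-HEK293 cells measured by HTRF after 1 h detection; compounds added 10 min before NKH477 (200nM […]) forskolin-analogue stimulation, 30 min at room temperature, with Ro20-1724 present at 0.1 mM final.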

[17] = p53 small molecule agonists, cell-based qHTS assay: qHTS cell viability counter screen (AID 1963581); note: nearly all actives have a fitted effect of over 45% in size
Procedure, shortened: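 qHTS counter screen: 16 h compound exposure at 37 C of p53RE-bla HCT-116 cells (4,000 per well, seeded 5 h prior), cell viability by ATP luminescence.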

[18] = target: D(2) dopamine receptor (Homo sapiens) (UniProt P14416); experiment: Dopamine D2 receptor (DRD2) small molecule antagonists, cell-based qHTS assay (AID 1963595; active = well fitted inhibition curve with a large enough effect in the signal ratio in the repeat runs, with a control signal flat; the % refers to the signal ratio)
Procedure, shortened: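 DRD2-HEK293; 0.1 mM Ro20-1724; cpd 10 min RT; NKH477 200 nM + quinpirole 12 nM, 30 min RT; HTRF cAMP (cAMP-d2/anti-cAMP cryptate), 665/620 nm ratio after 1 h.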

[19] = cAMP Responsive Elements (CRE) small molecule agonists, cell-based qHTS assay (AID 1963590)
Procedure, shortened: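 Test agents in DMSO were incubated 3 h at 37 C/5% CO2 with CRE-bla HEK 293T cells seeded 18 h earlier; LiveBLAzer B/G FRET substrate was added and read after 2 h at room temperature.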

[20] = target: Beta-2 adrenergic receptor (Homo sapiens) (UniProt P07550); experiment: Adrenergic beta2 receptor (ADRB2) small molecule agonists, cell-based qHTS assay (AID 1963593);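 note: CHO cells stably overexpressing human ADRB2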
Procedure, shortened: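 CHO cells stably over-expressing ADRB2 were plated overnight at 37C, then dosed with compounds plus a stimulation mix containing 100uM IBMX and 25uM Ro-20-1724 for 0.5hr at room temperature. cAMP was measured by HTRF competition, 1hr.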

Structure (SMILES) | Potency [1] | Potency [2] | Potency [3] | outcome [4] | Potency [5] | Potency [6] | Potency [7] | Potency [8] | Potency [9] | Potency [10] | Potency [11] | Potency [12] | Potency [13] | Potency [14] | Potency [15] | Potency [16] | Potency [17] | Potency [18] | Potency [19] | Potency [20]
N#Cc1ccc(CC(=O)c2cccc(C(F)(F)F)c2)cc1 | inactive | inactive | inactive | inactive | inactive | inactive | inactive | inactive | inactive | inactive | inactive | inactive | inactive | inactive | inactive | inactive |  |  |  | 
O=C(O)c1c(O)c(-c2ccccc2)nc2ccccc12 | inactive | inactive | inactive | inactive | inactive | inactive | inactive | inactive |  | inactive | inactive | inactive | inactive |  | inactive | inactive | inactive | inactive |  | 
CC(C)COC(=O)c1ccccc1 | inactive | inactive | inactive | inactive | inactive | inactive | inactive | inactive | inactive | inactive | inactive | inactive | inactive |  |  | inactive | inactive | inactive | inactive | inactive
CCN(CC)CCOC(=O)C1(c2ccccc2)CCCC1 | inactive | inactive | inactive | inactive | inactive | inactive | inactive | inactive | inactive |  | inactive |  | inactive | inactive | inactive | inactive | inactive | inactive | inactive | 
Nc1cc(C(F)(F)F)ccc1S | 26.6 µM (active) | 13.3 µM (active) | inactive | inactive | inactive | inactive | inactive | inactive |  | inactive | inactive | inactive | inactive |  | inactive | inactive |  | inactive |  | 
NC(=O)NS(=O)(=O)c1ccc(N)cc1 | inactive | inactive | inactive | inactive | inactive | inactive | inactive | inactive | inactive |  | inactive | inactive | inactive | inactive | inactive |  | inactive | inactive |  | inactive
CC(C)(O)c1ccccc1 | inactive | inactive | inactive | inactive | inactive | inactive | inactive | inactive | inactive | inactive | inactive | inactive | inactive | inactive |  | inactive |  | inactive | inactive | 
O=C1c2ccccc2C(=O)C1c1nc2ccccc2c(Br)c1O | inactive | 24.3 µM (active) | inactive | inactive | inactive | inactive | inactive | inactive |  | inactive | inactive | inactive | inactive |  | inactive | inactive | inactive | inactive |  | inactive
CC1=NS(=O)(=O)c2cc(Cl)ccc2N1 | inactive | inactive | inactive | inactive | inactive | inactive | inactive | inactive | inactive |  |  |  |  | inactive | inactive | inactive | inactive |  | inactive | inactive
NC(=O)CC[C@@H](N)C(=O)O | inactive | inactive | inactive | inactive | inactive | inactive | inactive | inactive | inactive | inactive | inactive | inactive | inactive | inactive | inactive | inactive |  | inactive | inactive | 
CCCCCCCCCCCc1ccccc1 | inactive | inactive | inactive | inactive | inactive | inactive | inactive | inactive | inactive |  | inactive | inactive | inactive |  |  | inactive |  | inactive | inactive | 
CC(C)CC(=O)C1C(=O)c2ccccc2C1=O | inactive | inactive | inactive | inactive | inactive | inactive | inactive | inactive | inactive | inactive |  | inactive | inactive | inactive | inactive | inactive |  | inactive |  | inactive
Cc1ccc(N)nc1 | inactive | inactive | inactive | inactive | inactive | inactive | inactive | inactive | inactive |  | inactive | inactive |  | inactive |  | inactive | inactive | inactive | inactive | 
CCCCN(C)C | inactive | inactive | inactive | inactive | inactive | inactive | inactive | inactive | inactive | inactive | inactive |  |  | inactive |  | inactive | inactive | inactive | inactive | inactive
C[n+]1ccccc1/C=N/O | inactive | inactive | inactive | inactive | inactive | inactive | inactive | inactive |  |  |  |  |  | inactive | inactive | inactive | inactive | inactive | inactive | 
c1ccc(C(O[C@H]2CCCN(CCc3ccc4c(c3)OCO4)C2)c2ccccc2)cc1 | inactive | inactive | inactive | inactive | inactive | inactive | inactive | inactive |  | 9.18 µM (active) | inactive |  | inactive | inactive |  | inactive | inactive | inactive | inactive | 
